PubChem BioAssay (NCI)
About 83,000 compounds went through this panel and 20% of them were active in at least one assay; those are over-represented in the sample as a whole.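 Note: values are percent growth. 100 is the growth of untreated cells, values between 100 and 0 indicate rising inhibition; between -100 and 0 indicates cell death.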 A number with no mark means an inactive call. Activity calls are given as the source filed them. The calls were made as follows: active = growth percent below 10; inactive = the rest.

test system: A498 renal; assay: NCI-60 one-dose screen, 48 h (100 = growth as untreated, 0 = no growth, -100 = all killed); conditions: 10 µM unless noted

Structure (SMILES)	growth
CCCCNC(=O)Oc1ccc(/C(=C(/CC)Cc2ccccc2)c2ccc(OCCN3CCCCCC3)cc2)cc1	72%
COc1ccc(-c2nc3c(c(-c4ccccc4)nn3-c3ccccc3)c(-c3ccc(N4CCOCC4)cc3)c2C#N)cc1	98.2%
COc1cc(-c2csc(NC(=O)c3cc(-n4cnc(C)c4)cc(C(F)(F)F)c3)n2)cc(OC)c1OC	60.6%
COc1cc(CNS(=O)(=O)c2ccc(C)cc2)ccc1OCc1cn(-c2ccc(Br)cc2)nn1	70.6%
Nc1ncnc2c1N=C(c1ccc3c(c1)OCO3)CC(c1ccc([N+](=O)[O-])cc1)N2 (stereo not given)	67.3%
COc1ccc(-c2nc3c(c(-c4ccccc4)nn3-c3ccccc3)c(-c3ccc(N4CCN(C)CC4)cc3)c2C#N)cc1	99.6%
CCOC(=O)C(=Cc1cccc(Cl)c1)C(=O)OCC	112%
O=C1NC(=O)c2c1c1c3ccccc3ccc1c1[nH]c3ccc(Br)cc3c21	-10.7% (active)
CC1(c2ccccc2O)NN=C(/N=C/c2cccc([N+](=O)[O-])c2)N1C(Cc1c[nH]c2ccccc12)C(=O)O (stereo not given)	90.9%
CCOP(=O)(OCC)c1nc(-c2ccccc2)oc1NCc1cccnc1	102%
CCOC(=O)c1cn2ncnc(Oc3ccc(NC(=O)NC4CCCCC4)c(Cl)c3)c2c1C	76.5%
COC(=O)c1cc(-c2ccccc2)[nH]c1N/N=C/c1c(Cl)cccc1Cl	-45.8% (active)
COc1ccc(-c2nnc(-c3ccc4c(c3)nc(-c3ccncc3)n4C3CCCCC3)o2)cc1	73.9%
CC(C)(C)c1cc(-c2nc3ccc(N4CCN(S(C)(=O)=O)CC4)cc3[nH]2)cc(C(C)(C)C)c1O	99.4%
CCCCN1C(=O)/C(=c2\sc3n(c2=O)C2C(NN=3)N(CC)C(=O)N2CC)c2ccccc21 (stereo not given)	-2.15% (active)
N#Cc1nn(-c2cc(=O)[nH]c3ccc(Cl)cc23)c(N)c1C#N	116%
Cc1ccc(-n2c(=S)[nH]c3sc4c(c3c2=O)CCC(=O)C4)cc1	109%

test system: CCRF-CEM leukemia; assay: as above; conditions: 10 µM unless noted

Structure (SMILES)	growth
O=Cc1ccc([N+](=O)[O-])s1	88.2%
CC(C)(C)n1cc(-c2ccnc(NCCCNS(=O)(=O)c3ccc(F)cc3)c2)c(-c2cccc(F)c2)n1	49.1%
O=C1C(Cl)=C(Nc2ccc(O)cc2)C(=O)N1Cc1ccc(Cl)cc1	4.97% (active)
COc1cc(CNC(=O)CCCC/C=C/C(C)C)ccc1OCc1nnc(Nc2ccc([N+](=O)[O-])cc2)o1	78.9%
O=C(N/N=C/c1ccc(F)cc1)c1ccc(C(F)(F)F)nc1Nc1cccc(C(F)(F)F)c1	0.801% (active)
C=C(C)[C@@H]1CC[C@]2(C(=O)NCCNCCN)CC[C@]3(C)[C@H](CC[C@@H]4[C@@]5(C)C/C(=C/c6ccncc6)C(=O)C(C)(C)[C@@H]5CC[C@]43C)[C@@H]12	97.1%
O=C(COc1ccc(-c2nc3ccccc3[nH]2)cc1)N=Nc1c(O)[nH]c2ccc(Cl)cc12	27.6%
COc1ccc(C2=Nc3c/c(=C\c4c(O)[nH]c5ccc(Cl)cc45)ccc3=N2)cc1	8.54% (active)
CCOC(=O)c1cnc2ccccc2c1Cl	118%
CCCc1cc(NC)nc(S(=O)(=O)CC)n1	107%
COc1ccc(/C=C2\C(=O)N=C3N2NC(c2cc(Br)ccc2O)C=C(C)N3c2ccccc2)cc1 (stereo not given)	99.8%
O=S(=O)(NCCNc1nccc(-c2c(-c3cccc(F)c3)nc3occn23)n1)c1ccc(Br)cc1	60.3%
CCn1cc(C(=O)N/N=C/c2cccs2)c(=O)c2cc(F)c(N3CCNC(C)C3)c(F)c21 (stereo not given)	67.2%
Cn1c(=O)c2[nH]c(N/N=C/c3ccccc3Br)nc2n(C)c1=O	104%
CCCCCCNC(=O)Oc1ccc(/C(=C(/C)Cc2ccc(OC)cc2)c2ccc(OCCCN(C)C)cc2)cc1	-2.26% (active)
O=C(OCc1ccc2cccc(O)c2n1)N1CCN(C(=O)c2cc3cc(F)ccc3[nH]2)CC1	3.76% (active)
CC(=O)[C@@H]1CCC=C2CC[C@]3(C)[C@@H](CC[C@@H]4[C@@]5(C)CCCNC(C)(C)[C@@H]5CC[C@]43C)[C@H]21	-23.4% (active)
O=c1oc2ccc([N+](=O)[O-])cc2cc1Br	109%
